A short description of assay [1]: ATG_CRE_CIS: Attagene CIS-FACTORIAL HepG2 Assay for human cAMP Responsive Element (CRE) binding protein 3 (AID 2282926). The following applies: HepG2 CRE cis-reporter, Attagene multiplexed mRNA; actives raise or lower the signal. The essentials: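 Liver-derived HepG2, transfected with a CRE-containing reporter panel, exposed 24 h; transcript levels sized and quantified by capillary electrophoresis of labelled amplicons; signal changes either way referenced to vehicle.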

Assay [2] addresses CCAAT/enhancer-binding protein beta (Homo sapiens) (UniProt P17676). Description: ATG_C_EBP_CIS: Attagene CIS-FACTORIAL HepG2 Assay for human CCAAT/Enhancer Binding Protein (C/EBP) beta (AID 2282927). The following applies: HepG2 Attagene cis-factorial transcription factor reporter; actives raise or lower the signal. The essentials:
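Changes in reporter mRNA, rather than exogenous chimeric receptor activity, reflect native C/EBP signalling in transfected HepG2 cells dosed for 24 h; transcripts are detected by RT-PCR and capillary electrophoresis.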

The nature of assay [3]: ATG_CMV_CIS: Attagene CIS-FACTORIAL HepG2 Assay for human CMV (Internal Marker) (AID 2282928).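 Note: endpoint acts as a background internal control marker rather than a target.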 The following applies: HepG2 CMV promoter reporter, transcription factor profiling; actives raise or lower the signal. The essentials: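 24 h chemical treatment, HepG2 with transient multi-reporter transfection; RNA → oligo(dT) RT → PCR → 6-FAM extension → HpaI digest → CE fluorescence. Bidirectional fit, DMSO negative control.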

Assay [4] can be described thus: ATG_DR4_LXR_CIS: Attagene CIS-FACTORIAL HepG2 Assay for human Liver X Receptor (LXR), DR4 submotif (AID 2282929). The following applies: HepG2 Attagene DR4 cis-reporter, mRNA transcription; actives raise or lower the signal. The essentials:
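Fluorescence intensity of labelled reporter cDNA fragments, separated by capillary electrophoresis, gives the signal. HepG2 cells bearing cis-regulated reporter constructs were treated 24 h; activity fitted bidirectionally relative to DMSO negative control.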

The target in assay [5] is Aryl hydrocarbon receptor (Homo sapiens) (UniProt P35869). Description: ATG_Ahr_CIS: Attagene CIS-FACTORIAL HepG2 Assay for human Aryl Hydrocarbon Receptor (Ahr) (AID 2282930). To be noted: HepG2 AhR cis-factorial reporter transcription; actives raise or lower the signal. The essentials: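 HepG2, transient MRTU (cis) transfection, 24 h exposure. RNA → cDNA → PCR → 6-FAM primer extension → HpaI 2 h 37 C → CE. Fit: bidirectional, DMSO baseline.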

Assay [6] in a line: ATG_AP_1_CIS: Attagene CIS-FACTORIAL HepG2 Assay for human Activator Protein 1 (AP-1) (AID 2282931). The following applies: HepG2 Attagene cis-factorial AP-1 reporter mRNA; actives raise or lower the signal. The essentials: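 Multiplexed HepG2 reporter assay, 24 h dosing. mRNA induction detected by RT-PCR plus capillary electrophoresis. Activity fitted in both directions against DMSO.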

A short description of assay [7]: ATG_AP_2_CIS: Attagene CIS-FACTORIAL HepG2 Assay for human Activator Protein 2 (AP-2) (AID 2282932). The following applies: HepG2 AP-2 cis-reporter, Attagene transcription factor profiling; actives raise or lower the signal. The essentials: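 Transiently transfected HepG2 cells are exposed to chemical for 24 h. Reporter transcripts are then measured as fluorescence following RT-PCR and capillary separation, and gain- or loss-of-signal is fitted relative to DMSO.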

A short description of assay [8]: ATG_BRE_CIS: Attagene CIS-FACTORIAL HepG2 Assay for human Bone Morphogenetic Protein (BMP) Response Element (BRE) (AID 2282933). To be noted: HepG2 BMP response element reporter, Attagene transcription factor profiling; actives raise or lower the signal. The essentials: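 Gain- or loss-of-signal was derived by bidirectional fitting against DMSO controls. The signal came from reporter mRNA, measured by RT-PCR and capillary electrophoresis, in HepG2 cells transiently carrying multiple reporter units and dosed for 24 h.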

The target of assay [9] is Retinoic acid receptor alpha (Homo sapiens) (UniProt P10276). The assay can be described thus: ATG_DR5_RAR_CIS: Attagene CIS-FACTORIAL HepG2 Assay for human Retinoic Acid Receptor Alpha (RARE), DR5 submotif (AID 2282934). The following applies: HepG2 Attagene cis-factorial RARE DR5 reporter, mRNA; actives raise or lower the signal. The essentials:
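HepG2, transient cis-reporter transfection, 24 h exposure. mRNA readout: RT-PCR, FAM label, HpaI cut, capillary electrophoresis. DMSO baseline, gain/loss fitting.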

The nature of assay [10]: ATG_E_Box_CIS: Attagene CIS-FACTORIAL HepG2 Assay for human Enhancer Box (E-box) (AID 2282936). To be noted: HepG2 E-box cis-reporter transcription, actives raise or lower the signal. The essentials:
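Fluorescent reporter fragments separated by capillary electrophoresis gave the signal; mRNA came from HepG2 cells transfected with cis-element reporters and treated 24 h. Curves fitted bidirectionally relative to DMSO controls.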

Assay [11] in a line: ATG_M_61_CIS: Attagene CIS-FACTORIAL HepG2 Assay for M61 Transcription Factor (Internal Marker) (AID 2282937). The following applies: HepG2 Attagene CIS-FACTORIAL M61 internal marker reporter; actives raise or lower the signal. The essentials:
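Endogenous transcription factor activity in HepG2 is read through transiently transfected cis-element reporter units. After 24 h dosing, RNA undergoes reverse transcription, PCR and primer extension with 6-FAM before capillary electrophoresis; DMSO-referenced bidirectional fit.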

Assay [12] is described as follows: ATG_EGR_CIS: Attagene CIS-FACTORIAL HepG2 Assay for human Early Growth Response 1 (EGR1) (AID 2282938). The following applies: HepG2 Attagene CIS-FACTORIAL EGR reporter mRNA; actives raise or lower the signal. The essentials:
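Activity is taken as induction or loss of reporter mRNA versus DMSO, fitted bidirectionally. Transcripts from cis-regulated reporter units in transiently transfected HepG2 were measured after 24 h by RT-PCR with capillary electrophoresis.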

The nature of assay [13]: ATG_M_19_CIS: Attagene CIS-FACTORIAL HepG2 Assay for M19 Transcription Factor (Internal Marker) (AID 2282939). To be noted: HepG2 Attagene CIS-FACTORIAL M19 internal marker reporter; actives raise or lower the signal. The essentials: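 Following a 24 h exposure, RNA from transfected HepG2 cells was reverse-transcribed, PCR-amplified with reporter-specific primers, end-labelled with 6-FAM and HpaI-digested before capillary separation. Values represent gain or loss versus DMSO.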

Assay [14] in a line: ATG_Ets_CIS: Attagene CIS-FACTORIAL HepG2 Assay for human Erythroblast Transformation Specific (ETS) (AID 2282941). To be noted: HepG2 ETS cis-reporter transcription, actives raise or lower the signal. The essentials: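 Cis-regulated reporter mRNA induction in HepG2 (transient transfection), 24 h exposure, RT-PCR plus capillary electrophoresis detection; DMSO serves as negative control and baseline.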

Assay [15] addresses Hepatocyte nuclear factor 3-beta (Homo sapiens) (UniProt Q9Y261). Description: ATG_FoxA2_CIS: Attagene CIS-FACTORIAL HepG2 Assay for human Forkhead box A2 (FOXA2) (AID 2282942). The following applies: HepG2 cis-reporter transcription factor activity, 24 h; actives raise or lower the signal. The essentials:
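Reporter transcript induction is measured by fluorescence after capillary electrophoresis of RT-PCR products from HepG2 cells exposed 24 h. Cis-regulated reporter units report endogenous factor activity; curves fitted both directions against DMSO.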

A short description of assay [16]: ATG_FoxO_CIS: Attagene CIS-FACTORIAL HepG2 Assay for human Forkhead box O (FoxO) (AID 2282943). To be noted: HepG2 Attagene cis-reporter, FoxO element, mRNA; actives raise or lower the signal. The essentials:
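Human hepatoma HepG2 cells carry transiently introduced reporter transcription units controlled by cis promoter elements. Chemical treatment lasted 24 h, and mRNA signal was compared with DMSO.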

Assay [17] has as its target Bile acid receptor (Homo sapiens) (UniProt Q96RI1). The assay can be described thus: ATG_IR1_CIS: Attagene CIS-FACTORIAL HepG2 Assay for human Nuclear Receptor Subfamily 1 Group H Member 4 (NR1H4), IR1 submotif (AID 2282946). To be noted: IR1 reporter transcription, actives raise or lower the signal. The essentials: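 HepG2 cells transiently transfected with multiplexed cis-element reporter units read endogenous transcription factor activity. After 24 h compound exposure, reporter mRNA was quantified by RT-PCR, fluorescent labelling, HpaI digestion and capillary electrophoresis; bidirectional fitting versus DMSO baseline.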

In assay [18] the target is Transcription factor E2F1 (Homo sapiens) (UniProt Q01094). The assay can be described thus: ATG_E2F_CIS: Attagene CIS-FACTORIAL HepG2 Assay for human E2F Transcription Factor 1 (AID 2282935). The following applies: HepG2 Attagene cis-reporter, E2F reporter RNA transcripts; actives raise or lower the signal. The essentials:
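Fluorescent RT-PCR products, digested with HpaI for 2 h at 37 C, are separated by capillary electrophoresis. Source RNA comes from transfected HepG2 cultures treated for 24 h.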

The nature of assay [19]: ATG_GATA_CIS: Attagene CIS-FACTORIAL HepG2 Assay for human GATA Binding Protein (AID 2282944). To be noted: HepG2 GATA cis-element reporter, Attagene multiplex mRNA; actives raise or lower the signal. The essentials: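 DMSO serves as negative control and baseline for bidirectional fitting of reporter mRNA changes. HepG2 cells bearing transiently transfected cis-promoter reporters were exposed 24 h; transcripts detected via RT-PCR and capillary electrophoresis.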

Assay [20] in a line: ATG_GLI_CIS: Attagene CIS-FACTORIAL HepG2 Assay for human Zinc Finger Protein GLI1 (AID 2282945). To be noted: HepG2, Attagene cis-factorial reporter mRNA, GLI element; actives raise or lower the signal. The essentials:
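Bidirectional curve fits relative to DMSO, using reporter mRNA levels from RT-PCR plus capillary electrophoresis. Cells were HepG2 transiently carrying cis-regulated reporter constructs, harvested 24 h after dosing.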

Active and inactive are the calls of the source. Rule for the calls: active = hit-call score of the fitted dose curve at least 0.9, where 1 is the maximum; inactive = score below 0.9.

For orientation: AC50 means the concentration at which the activity in the assay is half-maximal.

Transcription factor E2F1 (Homo sapiens), sequence (Q01094 whole entry, looked up): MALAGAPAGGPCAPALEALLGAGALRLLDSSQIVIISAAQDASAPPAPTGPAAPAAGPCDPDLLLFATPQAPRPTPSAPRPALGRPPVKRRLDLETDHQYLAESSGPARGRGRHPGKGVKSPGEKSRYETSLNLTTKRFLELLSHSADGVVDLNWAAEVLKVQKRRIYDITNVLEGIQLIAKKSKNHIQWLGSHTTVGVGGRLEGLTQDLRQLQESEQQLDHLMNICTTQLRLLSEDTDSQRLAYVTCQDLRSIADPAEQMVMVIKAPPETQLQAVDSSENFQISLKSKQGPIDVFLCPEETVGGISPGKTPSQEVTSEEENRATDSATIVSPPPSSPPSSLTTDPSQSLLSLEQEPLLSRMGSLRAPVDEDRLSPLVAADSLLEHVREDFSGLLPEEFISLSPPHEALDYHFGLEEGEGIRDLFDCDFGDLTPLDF
Aryl hydrocarbon receptor (Homo sapiens), sequence (P35869 whole entry, looked up): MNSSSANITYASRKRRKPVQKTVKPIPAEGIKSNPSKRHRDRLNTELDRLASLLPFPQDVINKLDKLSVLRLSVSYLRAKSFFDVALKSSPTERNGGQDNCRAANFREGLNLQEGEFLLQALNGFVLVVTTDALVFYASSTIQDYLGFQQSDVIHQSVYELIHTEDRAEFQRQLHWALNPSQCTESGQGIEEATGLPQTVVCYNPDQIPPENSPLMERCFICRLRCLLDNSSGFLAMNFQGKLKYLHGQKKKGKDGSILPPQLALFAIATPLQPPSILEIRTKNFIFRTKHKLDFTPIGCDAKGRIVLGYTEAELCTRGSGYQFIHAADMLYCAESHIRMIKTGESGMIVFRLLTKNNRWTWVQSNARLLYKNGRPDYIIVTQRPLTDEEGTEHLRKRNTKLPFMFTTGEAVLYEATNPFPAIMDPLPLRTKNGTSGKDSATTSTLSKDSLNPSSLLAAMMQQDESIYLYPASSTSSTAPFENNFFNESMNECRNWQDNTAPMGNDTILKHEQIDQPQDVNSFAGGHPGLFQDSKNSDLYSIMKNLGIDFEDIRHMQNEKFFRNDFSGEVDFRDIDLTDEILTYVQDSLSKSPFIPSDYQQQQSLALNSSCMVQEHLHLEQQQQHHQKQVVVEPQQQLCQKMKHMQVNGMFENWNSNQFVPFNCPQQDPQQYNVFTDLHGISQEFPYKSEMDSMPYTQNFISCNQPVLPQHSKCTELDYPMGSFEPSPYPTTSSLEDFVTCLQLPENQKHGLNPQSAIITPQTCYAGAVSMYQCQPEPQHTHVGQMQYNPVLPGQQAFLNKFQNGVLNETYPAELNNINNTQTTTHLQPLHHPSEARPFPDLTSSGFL
Retinoic acid receptor alpha (Homo sapiens), sequence (P10276 whole entry, looked up): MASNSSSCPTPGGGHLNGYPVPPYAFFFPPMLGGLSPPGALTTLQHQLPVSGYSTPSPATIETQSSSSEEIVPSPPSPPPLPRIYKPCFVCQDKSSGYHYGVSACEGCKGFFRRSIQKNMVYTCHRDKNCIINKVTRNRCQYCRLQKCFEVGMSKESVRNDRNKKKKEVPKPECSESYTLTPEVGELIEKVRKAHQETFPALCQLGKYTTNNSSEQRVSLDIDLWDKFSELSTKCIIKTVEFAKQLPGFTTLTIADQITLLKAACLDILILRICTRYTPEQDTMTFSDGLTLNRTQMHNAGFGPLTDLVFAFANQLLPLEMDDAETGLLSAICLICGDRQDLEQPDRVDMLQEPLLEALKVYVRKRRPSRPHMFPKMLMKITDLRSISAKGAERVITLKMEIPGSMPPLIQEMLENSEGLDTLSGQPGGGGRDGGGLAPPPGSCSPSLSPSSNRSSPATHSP
Hepatocyte nuclear factor 3-beta (Homo sapiens), sequence (Q9Y261 whole entry, looked up): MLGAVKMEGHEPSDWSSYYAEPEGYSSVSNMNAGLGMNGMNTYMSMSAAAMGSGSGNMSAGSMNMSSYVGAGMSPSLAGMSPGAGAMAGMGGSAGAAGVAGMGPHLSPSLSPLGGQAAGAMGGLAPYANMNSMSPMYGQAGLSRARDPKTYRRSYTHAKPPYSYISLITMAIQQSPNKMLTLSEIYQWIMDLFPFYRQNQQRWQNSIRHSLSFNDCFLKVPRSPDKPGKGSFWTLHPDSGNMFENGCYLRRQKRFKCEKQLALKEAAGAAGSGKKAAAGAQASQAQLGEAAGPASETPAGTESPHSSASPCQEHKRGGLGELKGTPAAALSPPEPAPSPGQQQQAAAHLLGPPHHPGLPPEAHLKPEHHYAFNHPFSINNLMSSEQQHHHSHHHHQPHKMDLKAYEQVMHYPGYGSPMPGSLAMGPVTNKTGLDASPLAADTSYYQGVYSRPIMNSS
Bile acid receptor (Homo sapiens), sequence (Q96RI1 whole entry, looked up): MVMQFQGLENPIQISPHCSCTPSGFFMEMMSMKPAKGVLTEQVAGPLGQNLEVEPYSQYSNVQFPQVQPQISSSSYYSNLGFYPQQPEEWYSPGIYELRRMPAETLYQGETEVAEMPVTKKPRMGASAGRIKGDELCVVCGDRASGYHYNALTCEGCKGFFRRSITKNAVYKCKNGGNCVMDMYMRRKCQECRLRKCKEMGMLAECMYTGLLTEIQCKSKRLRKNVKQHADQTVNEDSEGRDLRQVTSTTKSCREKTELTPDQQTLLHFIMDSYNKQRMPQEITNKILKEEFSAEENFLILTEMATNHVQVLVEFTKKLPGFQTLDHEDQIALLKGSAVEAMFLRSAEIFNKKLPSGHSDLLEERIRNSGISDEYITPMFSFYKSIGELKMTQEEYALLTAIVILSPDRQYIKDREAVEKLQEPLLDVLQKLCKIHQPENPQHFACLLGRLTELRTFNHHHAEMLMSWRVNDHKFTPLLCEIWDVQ
CCAAT/enhancer-binding protein beta (Homo sapiens), sequence (P17676 whole entry, looked up): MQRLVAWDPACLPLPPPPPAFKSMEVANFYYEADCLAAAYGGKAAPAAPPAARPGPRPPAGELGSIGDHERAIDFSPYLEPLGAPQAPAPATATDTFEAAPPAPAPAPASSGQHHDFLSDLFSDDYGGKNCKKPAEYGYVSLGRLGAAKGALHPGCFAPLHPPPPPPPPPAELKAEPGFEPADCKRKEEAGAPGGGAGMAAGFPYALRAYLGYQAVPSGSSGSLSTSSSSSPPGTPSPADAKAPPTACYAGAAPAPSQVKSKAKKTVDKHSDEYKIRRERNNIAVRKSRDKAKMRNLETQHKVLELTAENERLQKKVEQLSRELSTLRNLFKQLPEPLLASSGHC

Regarding `CC1CCC(C(C)C)C(O)C1` (configuration not stated), the compound was called inactive in [1], in assay [2], in [3], in assay [4], in [5] and in assay [6]. Besides, the outcome in assay [7], in assay [8], in assay [9], in [10], in [11] and in assay [12] was inactive. For the same compound, the outcome in assay [13], in [14], in [15], in [16] and in assay [17] was inactive.
`CCCOCCO`: the outcome in assay [1], in [2], in assay [3], in [4], in assay [5] and in assay [6] was inactive. Further, the compound was classed as inactive in [7], in assay [8], in assay [18], in assay [10], in assay [11] and in assay [12]. Besides, the call in [13], in assay [14], in assay [15], in assay [19], in assay [20] and in assay [17] was inactive.
For the compound `CC(C)c1ccccc1O`, the compound was classed as inactive in assay [1], in assay [2], in assay [3], in [4], in [6] and in assay [7]. Besides, the outcome in assay [8], in assay [9], in assay [10], in assay [11], in assay [13] and in assay [14] was inactive. Further, the compound was called inactive in assay [16], in assay [19], in [20] and in assay [17]. The concentration at half-maximal activity (AC50) in [5] was 42.9 µM (active).
For `CC(=O)O[C@H]1C[C@@H]2CC[C@@]1(C)C2(C)C`, the outcome in [1], in assay [2], in assay [3], in [4], in [5] and in [6] was inactive. The outcome in assay [7], in assay [8], in assay [9], in assay [10], in assay [11] and in assay [12] was inactive. The compound was called inactive in [13], in [14], in assay [15], in [16], in assay [19] and in assay [20]. Further, the compound was called inactive in assay [17].
Consider `CCCC[P+](CCCC)(CCCC)CCCC`, for which the outcome in assay [1], in assay [2], in [3], in assay [4], in assay [5] and in assay [6] was inactive. The result in assay [7], in assay [8], in assay [9], in assay [10], in [11] and in assay [12] was inactive. Further, the compound was classed as inactive in assay [13], in assay [14], in [15], in [16], in [19] and in assay [20]. In addition, the call in assay [17] was inactive.
Turning to `CCOC(=O)COC(=O)c1cc(Oc2ccc(C(F)(F)F)cc2Cl)ccc1[N+](=O)[O-]`, the compound was classed as inactive in assay [1], in assay [2], in [3], in [5], in assay [6] and in assay [7]. Moreover, the compound was classed as inactive in assay [8], in assay [18], in assay [10], in assay [11], in [12] and in assay [13]. Also, the compound was called inactive in assay [14], in [15], in assay [16], in assay [19], in assay [20] and in assay [17]. The concentration at half-maximal activity (AC50) in assay [4] is 35.5 µM (active).
As to `CCCCCCCCCC(=O)OC`, the call in [1], in assay [2], in assay [3], in [4], in assay [6] and in assay [7] was inactive. The outcome in assay [8], in assay [18], in assay [10], in [11], in [12] and in assay [13] was inactive. For the same compound, the call in [15], in assay [16], in [19], in assay [20] and in [17] was inactive. Besides, in assay [5], the AC50 is 74.7 µM (active).

Values taken from PubChem BioAssay (EPA / NIEHS).
